Test results as given in the supplement of paper PMC6555819.

Experiments:
Test in all cases: PBM binding z-score (relative to random genomic background probes); higher = stronger binding; sequences stand for … in GC…GCGATTGACAGCGTAGAATGAAGG
[1] = tested on: FXR:RXRa (NR concentration 270 nM, RXRa partner concentration 90 nM)
Summary of the method: (§1)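 Ligand-free nuclear receptor dimers were applied to custom Agilent 4×180K protein-binding microarrays whose double-stranded probes carried direct-repeat seeds, single-nucleotide variants, half-site ablations and random human genomic background sequences in 34-nt variable regions. Incubation lasted 1 h. Binding z-scores were computed against the random background probes from regression-normalized fluorescence.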

[2] = tested on: LXRa:RXRa (NR concentration 270 nM, RXRa partner concentration 90 nM)
Summary of the method: as §1

[3] = tested on: LXRa homodimer (NR concentration 270 nM)
Summary of the method: as §1

[4] = tested on: LXRb:RXRa (NR concentration 270 nM, RXRa partner concentration 90 nM)
Summary of the method: as §1

[5] = tested on: LXRb homodimer (NR concentration 270 nM)
Summary of the method: as §1

[6] = tested on: PPARa:RXRa (NR concentration 270 nM, RXRa partner concentration 90 nM)
Summary of the method: as §1

[7] = tested on: PPARg:RXRa (NR concentration 180 nM, RXRa partner concentration 90 nM)
Summary of the method: as §1

[8] = tested on: PPARg:RXRa 270nM:90nM, anti-RXR (NR concentration 270 nM, RXRa partner concentration 90 nM)
Summary of the method: as §1

[9] = tested on: PPARg:RXRa 30nM:10nM, anti-RXR (NR concentration 30 nM, RXRa partner concentration 10 nM)
Summary of the method: as §1

[10] = tested on: PPARg:RXRa 90nM:30nM, anti-RXR (NR concentration 90 nM, RXRa partner concentration 30 nM)
Summary of the method: as §1

[11] = tested on: PPARg:RXRa DBDmut IVT, anti-RXR (DBD mutation: RXRa K156A/R161A, NR concentration 270 nM, RXRa partner concentration 90 nM)
Summary of the method: as §1

[12] = tested on: PPARg:RXRa IVT, anti-PPARg (NR concentration 270 nM, RXRa partner concentration 90 nM)
Summary of the method: as §1

[13] = tested on: PPARg DBDmut:RXRa IVT, anti-PPARg (DBD mutation: PPARg1 K132A/R137A, NR concentration 270 nM, RXRa partner concentration 90 nM)
Summary of the method: as §1

[14] = tested on: PPARg DBDmut IVT, anti-PPARg (DBD mutation: PPARg1 K132A/R137A, NR concentration 270 nM)
Summary of the method: as §1

[15] = tested on: PPARg homodimer (NR concentration 180 nM)
Summary of the method: as §1

[16] = tested on: PXR:RXRa (NR concentration 270 nM, RXRa partner concentration 90 nM)
Summary of the method: as §1

[17] = tested on: PXR homodimer (NR concentration 270 nM)
Summary of the method: as §1

[18] = tested on: RARa homodimer (NR concentration 270 nM)
Summary of the method: as §1

[19] = tested on: RARb:RXRa (NR concentration 270 nM, RXRa partner concentration 90 nM)
Summary of the method: as §1

Row | Sequence | PBM binding z-score [1] | PBM binding z-score [2] | PBM binding z-score [3] | PBM binding z-score [4] | PBM binding z-score [5] | PBM binding z-score [6] | PBM binding z-score [7] | PBM binding z-score [8] | PBM binding z-score [9] | PBM binding z-score [10] | PBM binding z-score [11] | PBM binding z-score [12] | PBM binding z-score [13] | PBM binding z-score [14] | PBM binding z-score [15] | PBM binding z-score [16] | PBM binding z-score [17] | PBM binding z-score [18] | PBM binding z-score [19]
1 | CCTTACGGGTCAAGGTTATATCACGGGTGGTACG | 5.41 | 3.89 | 0.787 | 3.34 | 0.134 | 4.99 | 4.26 | 4.7 | 1.6 | 3.52 | 1.74 | 3.78 | 0.607 | 0.522 | 2.64 | 3.63 | 0.951 | 0.89 | 4.15
2 | CCTAGCAGGCCAGGGTCACCCAAGCATTTCGCTT | 2.7 | 1.95 | -0.482 | 2.3 | -1.1 | 3.82 | 1.34 | 2.02 | -0.0989 | 1.43 | -0.0206 | 1.79 | -0.767 | -1.42 | 1.59 | 3.36 | -0.361 | -0.318 | 3.12
3 | CCTAGTTGGCCAAGGTCACACACGCTATAGGTAC | 3.78 | 3.61 | 1.6 | 3.73 | 0.597 | 3.8 | 2.42 | 2.88 | 0.959 | 1.94 | 1.76 | 2.66 | 0.582 | 0.0264 | 2.66 | 3.85 | 1.93 | 1.5 | 3.8
4 | CCTTACGGGTCAAGGTAATAGCACGGGTGGTACG | 5.58 | 3.16 | -0.011 | 2.58 | -0.283 | 4.8 | 4.75 | 4.34 | 1.46 | 3.28 | 1.83 | 3.41 | 0.176 | -0.496 | 1.93 | 2.54 | 0.213 | 0.734 | 4.1
5 | TCTTGTAGATCAAAGGTTAAGACAGCCGAAGCCT | 1.72 | 2.27 | 0.473 | 2.31 | -0.101 | 4.74 | 8.11 | 8.23 | 7.63 | 8.39 | 2.1 | 3.94 | 1.03 | 0.9 | 1.28 | 2.12 | -0.0752 | 0.276 | 1.91
6 | GCTTACGGGTCAAAGGTTATAGTATGAATAGAAT | 6.98 | 5.83 | 0.73 | 5.84 | 0.6 | 6.76 | 11.2 | 9.15 | 8.51 | 9.75 | 4.49 | 5.45 | 1.28 | 1.07 | 1.98 | 6.29 | 0.804 | 0.757 | 4.25
